# Rows were chosen to be rich in hits. Some 2.8% of all compounds tested hit in one or more screens of this group.
# TWEAK Fn14 block: inhibitors of TWEAK-Fn14 signaling, primary screen, luciferase reporter cells, uHTS. inhibition, % at 10 µM. AID 1159606, 2016. TWEAK-stimulated Fn14 reporter cells, luciferase luminescence, 8 h. 360,000 compounds, 2% hits; in the data active = inhibition above about 50%
# TROY NFkB inh: inhibitors of TROY-driven NF-kB signaling, primary screen, Q293 LMP1-TROYcd cells, NF-kB luciferase, uHTS; 360,000 compounds, 0.98% hits; Q293 LMP1-TROYcd NF-kB luciferase reporter, 4 h; AID 1347056, 2019; inhibition, % at 10 µM;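 active = compounds whose plate-normalised and pattern-corrected inhibition of the luciferase reporter signal at the single screening dose is 50% or more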
# LGR2 antag: inhibitors of bursicon-induced LGR2 CRE-luciferase signal, primary screen, cell-based, HEK293, CRE-luciferase reporter, bursicon stimulation; Drosophila bursicon receptor LGR2 (rickets); bursicon-stimulated, 4 h; inhibition, % at 9.99 µM; 380,000 compounds, 0.35% hits; AID 720647, 2013;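 active = drop in luminescence signal, shown as inhibition above about 50% in the replicate tests, limit read from the data, passing the limit was not always enough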;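 note: agonist challenge used bursicon conditioned medium at about half maximal strength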
# PAX8 inh HTS: inhibitors of PAX8-driven TPO luciferase reporter, primary screen, RMG-I cells, single concentration. SteadyGlo, 24 h. inhibition, % at 12.6 µM. 360,000 compounds, 1.2% hits;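 active = mean replicate inhibition at least 60% with every replicate also reaching 60%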;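 note: luciferase light reporting Pax8 driven TPO promoter activity; plate controls were median of neutral control wells for no effect and mitoxantrone controls for full effect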
# EWS-Fli inh: EWS/Fli-driven NR0B1 reporter inhibitors, primary screen, A673 cells, NR0B1 luciferase, luminescence, MLPCN library. AID 651661, 2012. inhibition, % at 12.6 µM. viability-normalised. 350,000 compounds, 0.67% hits;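 active = mean inhibition of at least 50% after viability correction, with every replicate also passing that limit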;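 note: firefly luciferase signal divided by Alamar Blue viability fluorescence both relative to DMSO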
# Active calls of the source: *; u = inconclusive; x = not tested or not shown.
SMILES,TWEAK Fn14 block,TROY NFkB inh,LGR2 antag,PAX8 inh HTS,EWS-Fli inh
CCCC#Cc1ccc(CC[C@H]2O[C@H]3CC[C@H](CO)O[C@H]3C[C@H]2n2cc(C(C)(C)O)nn2)cc1,x,x,x,-3,-9
C[C@H]1CN([C@@H](C)CO)C(=O)c2cccc(NC(=O)C3CCOCC3)c2O[C@H]1CN(C)Cc1ccc(Cl)c(Cl)c1,x,x,9,-18,-5
CCCNC(=O)C[C@@H]1CC[C@@H]2[C@@H](COc3ccc(NC(=O)Nc4cccc(C)c4)cc3C(=O)N2C)O1,x,x,-6,11,-2
C[C@H]1CN([C@@H](C)CO)S(=O)(=O)c2ccc(C#Cc3ccccc3)cc2O[C@H]1CN(C)C(=O)Nc1ccc2c(c1)OCO2,x,x,6,55,10
CCCN(C)C[C@@H]1Oc2cc(C#CCC3CCCC3)ccc2S(=O)(=O)N([C@H](C)CO)C[C@H]1C,x,x,14,71*,43
O=C(C[C@H]1C[C@@H]2c3cc(NC(=O)NC4CCCC4)ccc3O[C@@H]2[C@H](CO)O1)NCc1cc(F)ccc1F,x,x,-8,-5,-9
Cc1ccc(S(=O)(=O)N(C)C[C@H]2Oc3ccc(NC(=O)Nc4ccc(C(F)(F)F)cc4)cc3CC(=O)N([C@@H](C)CO)C[C@H]2C)cc1,x,x,13,99*,-8
CS(=O)(=O)Nc1ccc2c(c1)[C@@H]1C[C@H](CC(=O)NCc3ccc(Oc4ccccc4)cc3)O[C@H](CO)[C@@H]1O2,x,x,-3,12,6
COc1ccc(C(CC(=O)c2ccc(C)cc2)C(C#N)C#N)cc1OC (stereo unspecified),88*,20,53*,x,x
O=C(Nc1ccc([N+](=O)[O-])cn1)c1cc(-c2cccc(Br)c2)nc2ccccc12,-36,-7,14,115*,3
C[C@H](CO)N1C[C@H](C)[C@@H](CN(C)C)Oc2ccc(NS(=O)(=O)c3cccs3)cc2CC1=O,x,x,8,4,-1
CS(=O)(=O)N1[C@@H]2Cn3c(cccc3=O)[C@H]1[C@@H](C(=O)NCc1ccccc1)[C@@H]2CO,x,x,-10,x,-6
Cc1ccc(-n2nnc(-c3cnc4ccccc4c3)n2)cc1,63*,18,10,-91,35
CCC12CC1(C(=O)OC)C(=O)N1CCc3c([nH]c4ccccc34)C12 (stereo unspecified),-29,62*,x,x,x
CCOC(=O)c1c(C)[nH]c(C2=NNC(=Nc3ccccc3OC)SC2)c1C,51*,42,-33,74*,-55
O=C(Cn1cc(/C=C\[N+](=O)[O-])c2ccccc21)Nc1ccccc1,-1,6,67*,18,43
C[C@H](CO)N1C[C@H](C)[C@H](CN(C)Cc2ccc(Oc3ccccc3)cc2)OCc2cnnn2CCCC1=O,x,x,6,x,14
Cc1noc(C)c1NC(=O)N(C)C[C@H]1Oc2c(NC(=O)Nc3ccc4c(c3)OCO4)cccc2C(=O)N([C@@H](C)CO)C[C@H]1C,x,x,-5,x,4
Oc1ccc(Br)cc1-c1cc(-c2ccccc2)n[nH]1,-1,3,x,x,x
COc1ccc(S(=O)(=O)N(C)C[C@@H]2Oc3ccc(NC(=O)Nc4ccc(C(F)(F)F)cc4)cc3C(=O)N([C@H](C)CO)C[C@@H]2C)cc1,x,x,5,x,7
C[C@H]1CCCCO[C@H](CN(C)C(=O)Nc2ccc(C(F)(F)F)cc2)[C@@H](C)CN([C@@H](C)CO)C(=O)c2cc(NS(=O)(=O)c3ccc(Cl)cc3)ccc2O1,x,x,8,91*,13
O=C(NC(=S)Nc1ccc(CN2CCOCC2)cc1)c1ccc(-c2cccc(Cl)c2)o1,49,58*,67*,0,28
COc1ccc(C2NC(=O)NC(C)=C2C(=O)OC2CCCC(C)C2)cc1 (stereo unspecified),73*,44,18,18,1
COc1ccc(CNc2oc(COc3ccccc3)nc2C#N)cc1,-1,-32,x,x,x
c1ccc(-c2nnc(-c3ccccn3)s2)nc1,81*,28,60*,1,49
SMILES,TWEAK Fn14 block,TROY NFkB inh,LGR2 antag,PAX8 inh HTS,EWS-Fli inh
O=C(Nc1ccc(CN2CCOCC2)cc1)c1ccc(-c2ccc(Cl)cc2Cl)o1,30,35,6,28,8
COc1cc(/C=N/Nc2ccccn2)ccc1O,63*,88*,-55,-145,-39
CCCCCn1c2c(c(=N)c3ccccc31)CCC2,4,15,14,67*,22
Cc1noc(C)c1S(=O)(=O)Nc1ccc2c(c1)C(=O)N([C@H](C)CO)C[C@H](C)[C@H](CN(C)C(=O)Nc1ccc3c(c1)OCO3)OCCCC[C@H](C)O2,x,x,1,x,-4
CCCC(=O)NC(NC(=S)Nc1ccc(S(N)(=O)=O)cc1)C(Cl)(Cl)Cl (stereo unspecified),8,10,5,x,x
Cc1c(C(=O)NCc2ccc(Cl)c(Cl)c2)sc(=O)n1Cc1ccc(S(C)(=O)=O)cc1,53*,38,26,39,29
N#C[C@@H]1[C@H](c2ccc(C#Cc3ccccc3F)cc2)[C@@H](CO)N1C(=O)C1CCCC1,x,x,66*,x,2
Cc1ccc(/C=C/c2nc3ccccc3s2)s1,86*,76*,x,x,x
O=C(Nc1ccc(N2CCN(C(=O)c3ccccc3)CC2)cc1)c1ccc([N+](=O)[O-])o1,3,9,1,100*,66*
COc1ccc(S(=O)(=O)Nc2ccc3c(c2)CC(=O)N([C@@H](C)CO)C[C@H](C)[C@@H](CN(C)Cc2ccc(-c4ccccc4)cc2)O3)cc1,x,x,16,u,38
CS(=O)(=O)N1CCc2cc(-c3csc(NC(=O)Cc4cccs4)n3)ccc21,80*,19,x,x,x
CCN(CC)S(=O)(=O)c1ccc(N2CCOCC2)c(NC(=O)c2cc(-c3ccccn3)nc3ccccc23)c1,29,21,35,78*,14
O=C(CSc1nnc(-c2ccccc2Br)o1)N1CCOCC1,9,-24,-29,-117,-89
Cc1ccc(-c2nnc(SCC(=O)Nc3ccccc3F)o2)cc1,86*,78*,57*,59,85*
CCCC(=O)Nc1ccc2c(c1)C(=O)N(C)C[C@H](OC)[C@@H](C)CN(Cc1cncnc1)[C@H](C)CO2,x,x,12,1,-2
Cc1cc(OCC(=O)Nc2ccc(N3CCN(C(=O)c4ccco4)CC3)cc2)cc(C)c1Cl,52*,52*,4,x,22
COc1cccc(S(=O)(=O)NCc2ccc(C(=O)Nc3cccc(Cl)c3)cc2)c1,60*,48,x,x,x
COC1OC(COCc2ccccc2)C2OC(C)(C)OC2C1O (stereo unspecified),x,x,16,104*,-7
Cc1ccc(S(=O)(=O)Nc2ccc3c(c2)C(=O)N([C@@H](C)CO)C[C@H](C)[C@@H](CN(C)C(=O)Nc2ccc(C(F)(F)F)cc2)OCCCC[C@@H](C)O3)cc1,x,x,-12,75*,9

# Screening data deposited in PubChem by several laboratories.
